Screens (PubChem BioAssay)
HCMV antiviral – blocks human cytomegalovirus replication | HFF cells, HCMV-luciferase reporter, 72 h; active compounds read low | activity change, negative = inhibition, % at 57.5 µM | actives 4.5% (n = 410,000); in the data active = activity change below about -60%; inconclusive = no clear call, values can overlap the other calls; inactive = above about -39%
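Inhibition of viral replication was scored as loss of reporter luminescence in HFFs infected with HCMV-luciferase (MOI 1 PFU/cell) for 72 h; compounds tested at 2 doses, normalized to buffer and Salinomycin controls.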
Shiga inhibitor – blocks Shiga toxin action in Vero cells; Vero cells, Shiga toxin protein synthesis inhibition reporter; inhibition, % at 38.7 µM; actives 9.2% (n = 290,000); AID 2315; in the data active = inhibition mostly above about 28%, no sharp cut-off; inactive = mostly below about 43%
Pf growth 96h – P. falciparum growth inhibition at 96 hour, primary screen for plastid delayed-death inhibitors; P. falciparum luciferase reporter growth, 96 h; actives 6.9% (n = 320,000); AID 504834; Potency, µM (highest dose often 28.7 µM), most hits filed as inhibitors
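Compounds incubated with erythrocytes infected by luciferase-expressing P. falciparum (2% hematocrit, 0.05% parasitemia final) for 96 hours, 37 C in 5% CO2. Growth inhibition scored as decreased luciferase luminescence.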
Pf growth 48h – P. falciparum growth inhibition at 48 hours (one generation) | P. falciparum luciferase growth in erythrocytes, 48 h | Potency, µM (series often up to 28.7 µM), hits mostly inhibitors | actives 5.9% (n = 310,000) | AID 504832
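Luciferase-expressing P. falciparum in infected erythrocytes (2% hematocrit, 0.1% parasitemia final) in RPMI 1640/0.5% Albumax were exposed to compound for 48 hours at 37 C, 5% CO2; growth read as luminescence.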
CHX counter – affects cycloheximide protein synthesis inhibition readout, counter-screen. cell reporter, cycloheximide protein synthesis inhibition counterscreen. AID 2314. actives 12% (n = 300,000). max response, %; in the data active = max response mostly above about 13%, no sharp cut-off; inactive = mostly below about 14%; also: read at 38.3 µM for the half of the compounds with a filed dose
HCV inhibitor – HCV inhibition; Huh7.5.1 HCVcc-Cre infection, luciferase reporter, 44 h; Potency, µM (doses to about 41.8 µM), actives largely listed as inhibitors; actives 3.4% (n = 340,000)
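Infectious HCVcc-Cre (~0.5 moi) was added to cells just after compound, with cells seeded 4 h earlier at 1,000 per well. Luciferase activity after 44 h culture reported infection; substrate was incubated 15 min at room temperature before reading.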
A number is an active result; – = inactive; ? = inconclusive; · = not tested or not shown; + = active, no number; ! = not active in a repeat; [ ] = another dose, or the depositor's remark. The list is not random: actives were taken first. Their share in the collection is about 21%. Unless noted, calls follow the shape of the dose curve; as a rule, active = well fitted inhibition curve with a large enough effect; inconclusive = small, poorly fitted or top-dose-only effect, or another doubt; inactive = no such curve, though single readings can be large or run the other way.

SMILES	HCMV antiviral	Shiga inhibitor	Pf growth 96h	Pf growth 48h	CHX counter	HCV inhibitor
COC(=O)c1ccc(CSc2nnc(N)s2)cc1	–	–	–	–	21	–
O=C(Cn1cc(S(=O)(=O)Cc2ccccc2F)c2ccccc21)NCc1ccccc1Cl	–	·	·	·	·	·
CC1=CC(=O)C(C(C)C)=C/C1=N/OC(=O)c1cccc([N+](=O)[O-])c1	–	–	?	·	–	–
C[C@H](CO)N1C[C@H](C)[C@@H](CN(C)C(=O)C2CC2)OCc2cn(nn2)CCCC1=O	–	·	·	·	·	·
CCN1CCC(N(Cc2ccc3c(c2)OCO3)C(=O)Nc2cc(Cl)ccc2C(=O)OC)CC1	-79.8	·	·	·	·	·
COc1ccc(NC2=C(Cl)C(=O)N(CCc3ccccc3)C2=O)cc1	–	–	–	–	26.0	–
CN(C)Cc1ccccc1Sc1ccccc1Br	–	–	?	–	–	–
CCSc1ccc(-c2ccco2)nn1	–	84.6	–	–	48.1	–
O=C(CCSc1nccn1Cc1ccccc1)N1CCOCC1	–	+	–	–	19.2	–
CCCc1nnc(NC(=O)c2nc(S(=O)(=O)Cc3ccc(C)cc3)ncc2Cl)s1	-106.5!	44.4	?	–	30.5	?
COc1ccc(C2C(C(=O)c3ccccc3)=C(C)Nc3nc4ccccc4n32)cc1OC (centres undefined)	–	–	3.3µM	–	–	–[8.37 µM]
Cn1c(=O)c2c(-c3ccc(Cl)cc3)n(Cc3ccc(Cl)cc3)cc2n(C)c1=O	–	·	·	·	·	·
COc1cccc(C(=O)NNS(=O)(=O)c2ccccc2)c1	–	·	·	·	·	·
CCOc1ccccc1NC(=O)CSc1nccn1-c1ccc(Cl)cc1	-72	·	·	·	·	·
COc1ccc(CNC(=O)C2CCN(S(=O)(=O)c3c(C)noc3/C=C/c3cccs3)CC2)cc1	–	·	·	·	·	·
CCc1cc(-c2nnn(CCC3COCCO3)c2CC)cc(CC)c1-c1cn(Cc2ccc3ccccc3c2)nn1 (centres undefined)	-67	·	·	·	·	·
O=C(Cn1ncc2c3ccccc3n(Cc3cccc(Cl)c3)c2c1=O)N1CCC2(CC1)OCCO2	–	–	4.65µM	4.15µM	–	?
COc1cccc(/C=C/C(=O)NCCc2ccc3c(c2)OCCO3)c1	?	–	?	–	–	–
CCOC(=O)/C=C/S(=O)(=O)c1ccc(NC(C)=O)cc1	-98.9	–	·	–	–	?
Cc1cc(Cl)ccc1OCCCC(=O)N1CCN(S(=O)(=O)c2ccccc2)CC1	–	·	–	?	·	–
COc1ccc(OC)c(N2C(=O)CC(NNC(=O)c3ccc4c(c3)OCO4)C2=O)c1 (centres undefined)	–	·	·	·	·	–
CCc1cc(C(=O)N2CCN(C(=O)c3ccco3)CC2)sc1C	–	·	?	?	·	–
COc1ccc(N2CCN(C(=O)[C@@H]3CCCN3C3=NS(=O)(=O)c4ccccc43)CC2)cc1	–	·	–	?	·	–
Cc1c(C(=O)N2CCCCC2)nnn1-c1nonc1N	-62	–	–	–	–	–
Cc1ccc2c(c1)-c1nc(-c3ccccc3)cc(-c3ccccc3)c1CO2	–	·	·	·	·	·
SMILES	HCMV antiviral	Shiga inhibitor	Pf growth 96h	Pf growth 48h	CHX counter	HCV inhibitor
CC(=O)OCC(NC(=O)C(C)NC(=O)OC(C)(C)C)C1OC(n2cc(C)c(=O)[nH]c2=O)C(OC(C)=O)C1OC(C)=O (centres undefined)	·	–	·	·	–	·
Cc1cc(N2CCN(Cc3nc(-c4ccc(F)cc4)oc3C)CC2)cc(C)n1	?	–	12µM	?	–	?
CC1(C(=O)O)COC(c2ccc(Cl)cc2)OC1 (centres undefined)	–	–	–	2.9µM	–	–
O=C(Nc1ccc(Cl)cc1Cl)c1cccc(N2C(=O)C=CC2=O)c1	-73	–	–	–	–	–
O=C(Nc1cccnc1)c1ccc(NC(=O)c2ccco2)cc1	-103	–	·	–	19	–
CCCNC(=O)c1cc(C2CCCN(S(=O)(=O)c3cccc4cccnc34)C2)on1 (centres undefined)	–	·	·	·	·	·
Cc1ccc(-c2nc(C#N)c(NCc3ccco3)o2)cc1	–	88.9	11.7µM	–	54.4	–
COc1ccccc1CC(=O)NCC(c1ccco1)N1CCCCC1 (centres undefined)	–	–	?	?	–	–
CC(C)Oc1cccc(OCCN2C(=O)c3ccccc3C2=O)c1	–	36.0	–[5.75 µM]	–	27.2	–
COc1ccccc1NC(=O)c1oc2ccc(C)cc2c1C	–	–	·	–	34.4	–
N#C/C(=C/c1ccc(N2CCOCC2)o1)c1nc2ccccc2[nH]1	–	57.9	–	–	33.6	–
CSc1ccccc1Nc1ncnc(N)n1	–	–	–	–	–	–
CCOc1ccccc1NC(=O)CN1C(=O)COc2ccc(C)cc21	–	–	?	–	–	–
CCN1CCN(c2cc(C)c3cc(NC(=O)c4cccc(OC)c4)ccc3n2)CC1	?	39	2.1µM	?	31	?
CCOC(=O)c1c(NC(=O)/C=C/C(=O)O)sc(C)c1-c1ccc(C(C)(C)C)cc1	?	–	–[5.75 µM]	1.65µM	–	?
O=[N+]([O-])c1cc(CN2CCC(O)CC2)ccc1Cl	–	–	–	–	–	–
CC(=O)NCc1ccc(-c2nc3ccccc3s2)cc1	–	58	–	–	39	–
COc1cccc(NC(=O)CCC(=O)Nc2cc(OC)c(NC(=O)c3cccs3)cc2OC)c1	–	–	–	–	–	–
O=C(NCc1ccc(F)cc1)c1cc2ccccn2n1	–	–	3.7µM	–	24	–
O=Nc1ccc(O)c2ncccc12	-98	44	3.3µM	1.5µM	56	?
Cn1ccc(C(=O)N2CCCc3ccccc32)n1	–	–	–	–	–	–
C#CCOCCOCCOCCNc1nc(N2CCN(C(=O)CCCCCCCCCCNC(=O)[C@@H](CCSC)n3cc(CCO)nn3)CC2)nc(N2CCN(C(=O)CCCCCCCCCCNC(=O)[C@H](CCC(=O)O)n3cc(CCCCCN)nn3)CC2)n1	·	·	10.4µM	5.22µM	·	–
COc1ccc(/C=C/c2ccc3cccc(O)c3n2)cc1Br	–	115	–	?	48	?
O=C(CCC(=O)OCC(=O)c1ccc([N+](=O)[O-])cc1)Nc1ccccc1Cl	·	–	13µM	?	–	–
COc1ccc(C(=O)NC2CCN(CC(=O)NCc3ccccc3)CC2)cc1	–	–	–	–	–	–
